Results on 40 compounds are retold here after PubChem BioAssay (NCATS).

Records with an inconclusive call do not appear. Active and inactive are the calls of the source. Calls come from the whole dose curve; as a rule, active = well fitted cell-killing curve with a large enough effect; inconclusive = small, poorly fitted or top-dose-only effect, or effect the other way; inactive = no such curve, though single readings can be large or run the other way.
Potency is the fitted concentration of half-maximal effect.

The assay can be described thus: Quantitative High-Throughput drug screen in 47 multiple myeloma cell lines against the NCATS MIPE library collection: OPM1_PLB cell viability assay (AID 1918989). Note: nearly all actives have a fitted effect of over 40% in size. Conditions: CellTiter-Glo, 48 h; series mostly up to 45.8 µM. An excerpt:
PI: Beverly A. Mock Ph.D.
Laboratory of Cancer Biology and Genetics,
Center for Cancer Research, National Cancer Institute,
National Institute of Health, Bethesda, Maryland
Drug resistance and disease progression are common in multiple myeloma (MM) patients, underscoring the need for new therapeutic combinations. […] We hypothesized that effective combinations would reduce MYC expression and enhance p16 activity. […] These preclinical data identify potentially useful drug combinations for evaluation in drug-resistant MM and reveal potential mechanisms of combined drug sensitivity.
Described herein is the primary MIPE qHTS used to cherrypick compounds. Validated compounds were then further tested for potential synergistic activiy.
[1] Peat TJ, Gaikwad SM, Dubois W, Gyabaah-Kessie N, Zhang S, Gorjifard S, Phyo Z, Andres M, Hughitt VK, Simpson RM, Miller MA, Girvin AT, Taylor A, Williams D, D'Antonio N, Zhang Y, Rajagopalan A, Flietner E, Wilson K, Zhang X, Shinn P, Klumpp-Thomas C, McKnight C, Itkin Z, Chen L, Kazandijian D, Zhang J, Michalowski AM, Simmons JK, Keats J, Thomas CJ, Mock BA. Drug combinations identified by high-throughput screening promote cell cycle transition and upregulate Smad pathways in myeloma. Cancer Lett. 2023 Aug 1;568:216284. doi: 10.1016/j.canlet.2023.216284. Epub 2023 Jun 24. PMID: 37356470; PMCID: PMC10408729.
SEQUENCE No. (e.g., 1, 2, 3, etc.); […] (e.g., Cells, Incubation, Reagent, etc.); VALUE and DESCRIPTION.
1; Cells; 5 uL; white, solid bottom 1536-well Greiner assay plate.
2; Compounds; 23 nL; Kalypsis pin tool (Wako USA) equipped with a 1536-well pin head to transfer to the assay plates.
3; Incubation; 48 hours; 37C incubation.
4; Reagent;5uL; CellTiter Glo (Promega).
5; Detector; 425V; Luminescence; Viewlux PerkinElmer.
NOTES (numbers refer to Sequence numbers above)
1. The cell-based screening methods employed in this study were like those previously published. Briefly, the corresponding myeloma cell lines were screened in 1,536-well plates with 500 cells, 5-uL per well for inhibition of cell viability (assessed by measuring ATP levels with CellTiterGlo).
2. NCATS MIPE 4.0 library of approved and investigational drugs were added using the Kalypsis pin tool. Wells treated with DMSO only for 100% viability and media only for 0% viability were used as controls.
3. The assay plates were covered and incubated for 48 hours in a 37C, 5% CO2 incubator with controlled humidity.
4. After 48 hours, CellTilter-GloTM luminescent substrate mix (Promega) reagent was added to the assay plate and plates we incubated for 5 min at room temperature.
5. Signal was measured as median relative luminescence units on a ViewLux (PerkinElmer) multiplate reader.
[1] Heske CM, Davis MI, Baumgart JT, Wilson K, Gormally MV, Chen L, Zhang X, Ceribelli M, Duveau DY, Guha R, Ferrer M, Arnaldez FI, Ji J, Tran HL, Zhang Y, Mendoza A, Helman LJ, Thomas CJ. Matrix Screen Identifies Synergistic Combination of PARP Inhibitors and Nicotinamide Phosphoribosyltransferase (NAMPT) Inhibitors in Ewing Sarcoma. Clin Cancer Res. 2017 Dec 1;23(23):7301-7311. doi: 10.1158/1078-0432.CCR-17-1121. Epub 2017 Sep 12. PMID: 28899971; PMCID: PMC6636827.
Regarding `O=S(=O)(NCCNCC=Cc1ccc(Br)cc1)c1cccc2cnccc12`, the Potency is 8.33 µM (active).

In the case of `CC[C@H](NC(=O)[C@H](C)NC)C(=O)N1C[C@@H](O)C[C@H]1Cc1c(-c2[nH]c3cc(F)ccc3c2C[C@H]2C[C@H](O)CN2C(=O)[C@H](CC)NC(=O)[C@H](C)NC)[nH]c2cc(F)ccc12`, the Potency is 13.2 µM (active).

For the compound `CN[C@@H]1[C@@H](O)[C@@H](O[C@@H]2[C@@H](O)[C@H](O[C@H]3O[C@H](CN)[C@@H](O)[C@H](O)[C@@H]3O)[C@@H](N)C[C@@H]2NC(=O)[C@@H](O)CN)OC[C@]1(C)O`, the Potency result was “inactive”.

Turning to `O=C(Nc1cccc2c(=O)cc(-c3nn[nH]n3)oc12)c1ccc(OCCCCc2ccccc2)cc1`, the Potency is 18.7 µM (active).

`CC1CCN(c2cc(N3CCN(C)CC3)ccc2NC(=O)c2cc(C#N)c[nH]2)CC1`: the Potency result is “inactive”.

`O=c1[nH]nc(OCCCc2ccc(Cl)cc2)c(NCc2cccnc2)c1Br`: the Potency was 4.69 µM (active).

`CCNC(=O)[C@H]1O[C@@H](n2cnc3c(N)nc(NCCc4ccc(CCC(=O)O)cc4)nc32)[C@H](O)[C@H]1O`: the Potency entry was “inactive”.

Regarding `CN(C)CCCNC(=O)c1ccc(-c2cc(O)c3ncccc3c2)cc1`, the Potency is 16.6 µM (active).

Take `Clc1ccc(C2(c3ccc(-c4cn[nH]c4)cc3)CCNCC2)cc1`: the Potency is 2.35 µM (active).

Turning to `O=C(NCCCCN1CCOCC1)c1cc2ccccc2o1`, the Potency result was “inactive”.

`Cc1ccc(NC(=O)c2cccc(N(C)C)c2)cc1NC(=O)c1ccc(O)cc1`: the Potency is 23.5 µM (active).

Regarding `CNC(=O)c1cc(Oc2ccc(NC(=O)Nc3ccc(Cl)c(C(F)(F)F)c3)c(F)c2)ccn1`, the Potency result is “inactive”.

Take `NC(=O)c1nnn(Cc2cc(Cl)c(C(=O)c3ccc(Cl)cc3)c(Cl)c2)c1N`: the Potency was 16.6 µM (active).

For the compound `CCc1cc(-c2n[nH]c(C)c2-c2ccc3c(c2)OCCO3)c(O)cc1O`, the Potency was 6.62 µM (active).

As to `COc1cc2nccc(Oc3ccc(NC(=O)Nc4cc(C)on4)c(Cl)c3)c2cc1OC`, the Potency was 20.9 µM (active).

With `Cc1cc(C(C)Nc2ccccc2)c2nc(N3CCOCC3)cc(=O)n2c1` (stereo not given), the Potency was 20.9 µM (active).

With `CCC[C@H](Nc1nc(-c2ccc(NC(=O)NCC)c(OC)c2)ncc1C)c1cccnc1`, the Potency is 0.001 µM (active).

Take `Cc1nn(Cc2ccccc2Cl)c(C)c1CN(C)CC(O)COc1ccc(Cl)cc1` (stereo not given): the Potency was 20.9 µM (active).

`Nc1[nH]nc2nnc(-c3c(-c4ccccc4)nn4ccccc34)cc12`: the Potency was 5.26 µM (active).

For the compound `Nc1ncnc2c1ncn2[C@@H]1O[C@H](CO)[C@@H](O)[C@@H]1O`, the Potency was 20.9 µM (active).

Turning to `Cc1nc(C(=O)NCC(=O)O)c(O)c2ccc(Oc3ccccc3)cc12`, the Potency entry was “inactive”.

Consider `O=C(O)CCNc1cc(N2CCc3ccccc3CC2)nc(-c2ccccn2)n1`, for which the Potency was 5.26 µM (active).

For the compound `Cc1cnc(CNC(=O)c2c(=O)c3ccc(N4CCCN(C)CC4)nc3n3c2sc2ccccc23)cn1`, the Potency entry was “inactive”.

As for `CN(C)N=Nc1nc[nH]c1C(N)=O`, the Potency was 4.18 µM (active).

In the case of `COc1ccc(-c2cc3nccn3c(Nc3ncccc3C(N)=O)n2)cc1OC`, the Potency was 2.09 µM (active).

With `CN1CCc2c(n(Cc3ccc(C(=O)NO)cc3)c3ccccc23)C1`, the Potency is 16.6 µM (active).

With `CCOC(=O)[C@H](CCc1ccccc1)N[C@@H](C)C(=O)N1CCCC1C(=O)O` (stereo not given in full), the Potency result is “inactive”.

Regarding `C[C@@]1(C(=O)Nc2ccc(F)nc2)CCCN1c1nc(Nc2cc(C3CC3)[nH]n2)c2cccn2n1`, the Potency is 1.66 µM (active).

Regarding `CCNC(=O)CCCC=CC[C@@H]1[C@H](C=CC(O)CCc2ccccc2)[C@@H](O)C[C@@H]1O` (stereo not given in full), the Potency result is “inactive”.

With `O=C(O)C1=NC(C(=O)O)CC(C=CN2c3cc(O)c(OC4OC(CO)C(O)C(O)C4O)cc3CC2C(=O)O)=C1` (stereo not given), the Potency result is “inactive”.

As for `CC(C)(O)CC(=O)NCCn1ccc2ncnc(Nc3ccc(Oc4cccc(C(F)(F)F)c4)c(Cl)c3)c21`, the Potency was 26.4 µM (active).

For `NS(=O)(=O)c1cc(Cl)c(Cl)c(S(N)(=O)=O)c1`, the Potency result is “inactive”.

For `CN(C)CCOc1ccc(-c2nc(-c3ccc4c(c3)CCC4=NO)c(-c3ccncc3)[nH]2)cc1`, the Potency was 16.6 µM (active).

In the case of `C[C@H]1COC2=C1C(=O)C(=O)c1c2ccc2c1CCCC2(C)C`, the Potency was 20.9 µM (active).

Consider `CO[C@H]1C=CO[C@@]2(C)Oc3c(C)c(O)c4c(O)c(c(C=NN5CCN(C)CC5)c(O)c4c3C2=O)NC(=O)C(C)=CC=C[C@H](C)[C@H](O)[C@@H](C)[C@@H](O)[C@@H](C)[C@H](OC(C)=O)[C@H]1C`, for which the Potency result was “inactive”.

In the case of `OC(c1cc(C(F)(F)F)nc2c(C(F)(F)F)cccc12)C1CCCCN1` (stereo not given), the Potency is 18.7 µM (active).

For `CC1C(=O)OC2C(O)C34C5CC(C(C)(C)C)C36C(OC(=O)C6O)OC4(C(=O)O5)C12O` (stereo not given), the Potency result was “inactive”.

As to `CCOC(=O)c1c(CSc2ccccc2)n(C)c2cc(Br)c(O)c(CN(C)C)c12`, the Potency was 5.26 µM (active).

Consider `CC(C)CNc1ccnc(NCc2csc(-c3ccccc3)n2)n1`, for which the Potency was 11.8 µM (active).

For the compound `O=C(CCCN1CCN(c2ccc(F)cc2)CC1)NC1c2ccccc2CSc2ccccc21` (stereo not given), the Potency was 10.5 µM (active).
